Inconclusive results are not listed. Active and inactive are the calls of the source. Calls come from the whole dose curve; as a rule, active = well fitted curve in the direction sought with a large enough effect; inconclusive = small, poorly fitted or top-dose-only effect, or another doubt; inactive = no such curve, though single readings can be large or run the other way.
Assay: KB-8-5-11 P-gp reporter qHTS against the NCATS DSHEA and TCM libraries (AID 1919977)
Details: KB-8-5-11 cells; series mostly up to 26.1 µM
Excerpt: Assay Development and Screening Technology Laboratory (ADST)
National Center for Advancing Translational Sciences (NCATS), Rockville, MD
National Institute of Health (NIH), Bethesda, Maryland
Dietary Supplements and Natural Products have minor oversight of their safety and efficacy. We assembled a collection of Dietary Supplements and Natural Products (DSNP) as well as Traditional Chinese Medicinal (TCM) Plant extracts, which were screened against an in vitro panel of assays, including a liver cytochrome p450 enzyme panel, CAR/PXR signaling pathways, and P-gp transporter assays, to assess their activity. This pipeline facilitated the interrogation of Natural Product-Drug Interaction (NaPDI) through prominent metabolizing pathways. In addition, we compared the activity profiles of the DSNP/TCM substances with those of an approved drug collection. Many of the approved drugs have well-annotated mechanisms of action (MOA) while the MOAs for most of the DSNP and TCM samples remain unknown. Based on the premise that compounds with similar activity profiles tend to share similar targets or MOA, we clustered the library activity profiles to identify overlap with the NCATS Pharmaceutical Collection to predict the MOAs of the DSNP/TCM substances. Overall, we highlight four significant bioactivity profiles (measured by p-values) as examples of this prediction. To assess broad cytotoxicity, we employed screening against a HepG2 cell line. In addition, transporter-mediated drug interactions are utilized in the characterization of DDIs using a P-glycoprotein (P-gp) assays. To profile potential P-gp activity, a differential cell viability was measured against two cell lines: a parental KB-3-1 human cervical adenocarcinoma cell line and the drug-resistant subline KB-8-5-11 that overexpresses P-gp.
To this end, we profiled both collections for potential CAR and/or PXR activity, employing a previously published 1536-well qHTS assay.
[1] Lee TD, et al. A High-Throughput Screen of a Library of Therapeutics Identifies Cytotoxic Substrates of P-glycoprotein. Mol Pharmacol. Nov 2019;96(5):629-640. doi:10.1124/mol.119.115964
PROTOCOL TABLE (as described by Inglese J, Shamu CE and Guy RK. 2007)
SEQUENCE No. (e.g., 1, 2, 3, etc.); PARAMETER (e.g., Cells, Incubation, Reagent, etc.); VALUE; DESCRIPTION.
1; Cells; 5 uL; KB-8-5-11 cells, white solid-bottom tissue treated Greiner plate.
2; Incubation; 4 hrs; 37C, 95% humidity, 5% CO2.
3; Compounds and control; 23 nL; Kalypsis pin tool (Wako USA) equipped with a 1536-well pin head to transfer to the assay plates.
4; Incubation; 72 hrs; 37C, 95% humidity, 5% CO2.
5; Reagent; 2.5 uL; CellTiter-Glo.
6; Centrifuge; 1000 RPM; 15 seconds.
7; Incubation; 30 min; room temperature.
8; Read; Luminescence; ViewLux plate reader.
NOTES (numbers refer to Sequence numbers above)
1. P-gp-overexpressing subline KB-8-5-11 were maintained in DMEM (Thermofisher catalog #11965) with 10% FBS and 1% penicillin/streptomycin at 37C in 5% CO2. For KB-8-5-11 cells, colchicine was added to the medium at a concentration of 100 ng/ml (after initial cell attachment). For the screen, assay medium was identical to culture medium except for KB-8-5-11, where colchicine was excluded from the medium. Briefly, 5 uL of cells at 1 x 10^5 cells/mL (500 cells/well) were dispensed into a 1536-well white solid-bottom tissue treated plate (Greiner Bio-One) using a Multidrop Combi dispenser.
2. Plates were incubated at 37C, 95% humidity, 5% CO2 for ~4 hours to allow for cell attachment.
3. Compounds and intraplate control (Bortezomib; final concentration range 228 pM - 7.5 uM) were transferred (16 nL) via pintool (Wako Automation), for a final concentration of 15.6 nM - 30.0 uM (most substances).
4. Plates were incubated for ~72 hours at 37C, 95% humidity, 5% CO2.
5. Plates were then dispensed with 2.5 uL of CellTiter-Glo.
6. The assay plates were centrifuged for 15 seconds at 1,000 RPM's.
7. The plates were incubated for 30-minute at room temperature.
8. […]

| SMILES | outcome |
| --- | --- |
| O=C(/C=C/c1ccc(O)c(O)c1)O[C@@H]1C[C@@](OC(=O)/C=C/c2ccc(O)c(O)c2)(C(=O)O)C[C@@H](O)[C@@H]1O | inactive |
| C[C@]12CC[C@H](O)CC1=CC[C@@H]1[C@@H]2CC[C@]2(C)C(=O)CC[C@@H]12 | inactive |
| Nc1nc2ncc(CNc3ccc(C(=O)N[C@@H](CCC(=O)O)C(=O)O)cc3)nc2c(=O)[nH]1 | inactive |
| COc1ccc2cc3[n+](cc2c1OC)CCc1cc2c(cc1-3)OCO2 | inactive |
| O=c1ccc2ccccc2o1 | inactive |
| OC[C@H]1O[C@@H](OCCc2ccc(O)cc2)[C@H](O)[C@@H](O)[C@H]1O | inactive |
| O=C1O[C@H]([C@@H](O)CO)C(O)=C1O | inactive |
| Cn1c(=O)c2c(ncn2C)n(C)c1=O | inactive |
| NC(N)=NCCC[C@H](N)C(=O)O | inactive |
| C/C=C/c1ccc(OC)cc1 | inactive |
| OC1C(O)C(O)C(O)C(O)C1O (stereo unspecified) | inactive |
